Assay results reported in PubChem BioAssay (Tox21).
The source made the active and inactive calls. The call rests on the fitted dose curve; in most records, active means well fitted curve in the direction sought with a large enough effect in the repeat runs; inconclusive means weak or mixed curves; inactive means flat fitted curve, though single readings scatter.

Experiment: qHTS assay to test for compound auto fluorescence at 590 nm (red) in HepG2 cells (AID 720674)
Conditions: HepG2 autofluorescence, red 540/590 nm, 1 h; series mostly up to 91.3 µM
Source text: U.S. Tox21 Program National Center for Advancing Translational Sciences [NCATS] NIH Chemical Genomics Center [NCGC] U.S. Environmental Protection Agency [EPA] National Institutes of Environmental Health Sciences [NIEHS] National Toxicology Program [NTP] U.S. Food and Drug Administration [FDA] Tox21 Assay Overview: Compound auto fluorescence often interferes with screening of the compound library against various biological targets and signaling pathways. Some of these compounds may have fluorophoric properties. Such properties may interfere with the assay outputs resulting in false positives and/or negatives. To decrease such complications and ensure the compound activities are relevant in terms of biological response, the Tox21 10K compound library was screened for auto fluorescence. From the fluorophores used as reporter signals in our screening assays, the auto fluorescence equivalencies of compounds against three fluorophores have been evaluated: Triamterene, Fluorescein and Rose Bengal sodium for blue, green and red fluorescence, respectively. The fluorescence intensities were measured using Excitation/Emission wavelengths at 405/460nm, 485/535nm and 540/590nm for blue, green and red labels, respectively. This assay includes the red fluorescence data.
Tox21 Assay Protocol Summary: 2,000 HepG2 cells in 5 uL of culture medium (MEM containing 10% FBS) per well were dispensed into black wall/clear bottom 1536-well plates using a Multidrop Combi Dispenser (ThermoFisher Scientific, Waltham, MA). The assay plates were incubated overnight at 37 C to allow cell attachment to the well bottom, followed by the transfer of 23 nL compound or DMSO vehicle by a pintool work station (Kalypsys , San Diego, CA). After the assay plates were incubated for 1 hr at 37 C and 5% CO2, fluorescence intensities in the assay plates were measured by an Envision (PerkinElmer, Shelton, CT) plate reader using three labels for measuring blue, green and red fluorescence at […] 460, 535 and 590 nm respectively.

SMILES | outcome
COc1nc(NC(C)C)nc(NC(C)C)n1 | inactive
Cl[C@H]1OCCO[C@@H]1Cl | inactive
CC(C)(C)C(=O)CCl | inactive
Nc1cccc(Cl)c1 | inactive
CN(C)CCC#N | inactive
CC12CC1(C)C(=O)N(c1cc(Cl)cc(Cl)c1)C2=O (stereo not given) | inactive
CN(C)NC(=O)CCC(=O)O | inactive
CC(C)CCCCCCOC(=O)c1ccccc1C(=O)OCCCCCCC(C)C | inactive
O=C(O)Cc1ccccc1 | inactive
COP(=S)(OC)Oc1ccc(SC)c(C)c1 | inactive
COc1cc(-c2ccc(N)c(OC)c2)ccc1N | inactive
Nc1cc(Cl)cc(Cl)c1 | inactive
NNc1ccccc1 | inactive
Sc1ccccc1 | inactive
C=CC#N | inactive
CNC(=O)O/N=C(\SC)C(=O)N(C)C | inactive
C=CCN=C=S | inactive
Cc1cccc(C)c1NC(=O)CN1CCCC1=O | inactive
CCCOC(=O)c1ccccc1C(=O)OCCC | inactive
Clc1cnc(Oc2ccc(Oc3ncc(Cl)cc3Cl)cc2)c(Cl)c1 | inactive

SMILES | outcome
ClCCOCCCl | inactive
CC(=O)/C=C/c1ccccc1 | inactive
CC(=O)C1CCOC1=O (stereo not given) | inactive
CCOP(=S)(OCC)Oc1cc(C)nc(C(C)C)n1 | inactive
CCCCC(CC)C(=O)Cl (stereo not given) | inactive
Cc1cccc(N)c1 | inactive
C=CC(=O)OCCCCCC(C)C | inactive
Cc1ccc(O)c(C)c1 | inactive
FC(F)(F)c1ccc(Cl)cc1 | inactive
N#CN=C(N)N | inactive
CC[N+](=O)[O-] | inactive
C[C@H]1C(=O)O[C@@H]2CCN3CC=C(COC(=O)[C@](C)(O)[C@]1(C)O)[C@H]23 | inactive
CNC(=O)O/N=C/C(C)(C)S(C)=O (stereo not given) | inactive
Oc1c(Br)cc(Br)cc1Br | inactive
OCc1ccco1 | inactive
C[C@]12CC[C@H](O)CC1=CC[C@@H]1[C@@H]2CC[C@]2(C)C(=O)CC[C@@H]12 | inactive
COC(=O)Nc1cccc(OC(=O)Nc2cccc(C)c2)c1 | inactive
Cc1cc(O)ccc1Cl | inactive
Nc1ccc([As](=O)(O)O)cc1 | inactive
Cl/C=C/Cl | inactive
